# Assay outcomes as filed in PubChem BioAssay.
# Pol iota inh – blocks human DNA polymerase iota activity | Potency, µM (highest dose often 115 µM), actives largely listed as inhibitors | Q9UNA4 | actives 1% (n = 390,000) | Pol iota fluorescent replication assay, 10 min
#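 Pol iota at 10 nM preincubated 15 min with compounds at room temperature; reaction started with fluorescent substrate, 50 nM final. Fluorescence read kinetically at 0 and 10 min; buffer-only wells as negative control.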
# WRN inhibitor – blocks human WRN helicase | Potency, µM (top dose mostly 114 µM), hits mostly inhibitors | AID 651768 | WRN helicase unwinding, fluorescent forked duplex, kinetic | actives 0.46% (n = 360,000) | Q14191; note: nearly all actives have a fitted effect of over 55% in size
#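 WRN at 20 nM final was preincubated with compound for 15 min at room temperature; reaction started with 100 nM forked duplex oligonucleotide carrying fluorophore and quencher plus 2 mM ATP (final). Unwinding followed kinetically by red fluorescence (ex 525/em 598 nm).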
# Pol eta inh – inhibitors of human DNA polymerase eta; recombinant Pol eta, fluorescent DNA replication assay; Potency, µM (doses to about 114 µM), hits mostly inhibitors; actives 1.2% (n = 390,000); AID 588591
#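 Fluorescent replication assay: 50 nM final substrate added after a 15 min room-temperature compound preincubation with 10 nM enzyme. Signal taken at 0 min and again at 10 min.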
# POLB inh – blocks human DNA polymerase beta activity; Pol beta primer extension/strand displacement, fluorescence kinetic; Potency, µM (series often up to 114 µM), actives largely listed as inhibitors; actives 1.3% (n = 340,000); P06746
#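 Preincubation: enzyme (10 nM) with compound, 15 min, RT. Reaction: substrate added to 50 nM final. Reads: 0 and 10 min. Analysis: normalized, Hill fit.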
# L3MBTL1 inh – inhibitors of human L3MBTL1; Potency, µM (titrated, usually from 57.1 µM), most hits filed as inhibitors; actives 0.66% (n = 230,000); AlphaScreen L3MBTL1–H3K9me1 peptide binding; AID 485360; Q9Y468; note: nearly all actives have a fitted effect of over 60% in size
#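 Read-out is AlphaScreen signal from streptavidin donor and nickel chelate acceptor beads (10 ug/mL final each) bridging L3MBTL1 (50 nM) and biotinylated K9-monomethylated H3(1-15) peptide (75 nM), after 30 min compound exposure at room temperature.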
# POLK inh – blocks human DNA polymerase kappa activity. purified Pol kappa, fluorescent DNA synthesis assay, 10 min. Potency, µM (titrated, usually from 107 µM), hits mostly inhibitors. actives 0.53% (n = 400,000)
#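 50 nM final substrate added after 15 min RT preincubation of 10 nM Pol kappa with compound; fluorescence read at 0 and 10 min.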
# Numbers stand for hits; – = inactive; ? = inconclusive; · = not tested or not shown; ! = a repeat was not active; [ ] = another dose, or the depositor's remark. Compounds with a hit are over-represented: about 2.5% of the library has one in this group of screens. Calls come from the whole dose curve; as a rule, active = well fitted curve in the direction sought with a large enough effect; inconclusive = small, poorly fitted or top-dose-only effect, or another doubt; inactive = no such curve, though single readings can be large; an effect the other way counts as inactive or inconclusive.
SMILES,Pol iota inh,WRN inhibitor,Pol eta inh,POLB inh,L3MBTL1 inh,POLK inh
Cc1[nH]n(-c2ccccc2)c(=O)c1/C=N/Nc1nncc(-c2ccccc2)n1,–,–,–,–,25µM,–
O=C1NN(c2ccccc2)C(=O)/C1=C\c1cccn1-c1ccc(Cl)c([N+](=O)[O-])c1,?,–,20µM,?,·,?
Cc1nc2cc(NC(=O)N3CCN(c4ccccn4)CC3)ccc2o1,–,–,–,–,·,–
COc1ccc(CCNC(=O)CCCN2C(=O)C(c3ccccc3)Oc3cccnc32)cc1OC (stereo not drawn),–,–,–,–,·,–
O=C1c2c(O)cc(O)cc2O[C@H](c2ccc(O)c(O)c2)[C@@H]1O,·,·,·,3.55µM,·,·
Cn1c(CCNC(=O)C2CCCCC2)nc2cc(NC(=O)c3cccs3)ccc21,–,–,–,39.8µM,–,–
Cc1cc(O)c(C=O)c2c1C(=O)Oc1c(CO)c(O)c3c(c1O2)C(O)OC3=O (stereo not drawn),1.1µM,3.5µM,2.8µM,2.2µM,2.8µM,0.79µM
O=C(CSc1nnc(Nc2ccccc2)s1)NCc1ccco1,?,–,–,–,–,–
CCCCn1c(N)c(C(=S)NC(=O)CC(C)C)c(=O)n(C)c1=O,–,–,–,–,–,–
CCOC(=O)c1c(C)[nH]c(C)c1S(=O)(=O)N(C)CC(=O)Nc1ccccc1F,50.1µM,–[11.6 µM],–,–,·,44.7µM
Cc1cc(O)c(Sc2ncn[nH]2)cc1NS(=O)(=O)c1ccc(Cl)cc1,–,–,–,·,–,–
COc1ccc(S(=O)(=O)N2CCC(C(=O)O)(c3ccccc3)CC2)cc1,–,–,–,–,–,–
Cc1nn(CC(=O)NCCc2cccs2)c(=O)c2cc3ccccc3n12,–,–,–,–,·,–
O=C(CSc1nnc(SCc2cccc3ccccc23)s1)N=Nc1c(O)[nH]c2ccccc12,·,·,·,13µM,–,·
O=C(CCN1Cc2ccccc2C1)c1ccc2c(c1)OCCO2,–,–,–,–,–,–
Cc1ccc(NC(=S)NNc2ccc([N+](=O)[O-])cc2S(=O)(=O)Nc2ccccc2C(=O)O)cc1C,–,?,28µM,?,–,–
COc1ccccc1OCCOc1ccc(/C=C2/C(=N)N3OC(C)=CC3=NC2=O)cc1OC,–,?,3.98µM,–,–,–
O=C(Nc1ccc(F)cc1)c1ccc2c(c1)NC(=O)c1ccccc1S2,–,·,–,–,·,–
CN(C)S(=O)(=O)N(CC(=O)NCCSCc1ccccc1)c1ccccc1,?,–[11.6 µM],?,35µM,·,?
Cn1c(SCC(=O)c2ccc(O)c(O)c2)nnc1-c1ccccc1,?,–[11.6 µM],–,–,·,–
NS(=O)(=O)c1ccc(-c2ccc(/C=C3\NC(=S)NC3=O)o2)cc1,10µM,–,79.4µM,–,12.6µM,50.1µM
COCCCNC(=O)CC(=O)N/N=C\c1ccc(SC)cc1,–,–,–,–,–,–
O=C(COC(=O)c1ccc2ncsc2c1)Nc1ncc(Cl)cc1Cl,?,–,8.9µM,–,?,–
CSCCC(NC(=O)c1ccco1)C(=O)Nc1ccncc1 (stereo not drawn),–,–,–,–,·,–
CCC(C)n1c(NC(=O)c2ccccc2)c(C#N)c2nc3ccccc3nc21 (stereo not drawn),3.2µM,–,50µM,40µM,6.3µM,?
Cc1ccc(S(=O)(=O)N2CCC(C(=O)OCC(=O)N(CCC#N)c3ccc(F)cc3)CC2)cc1C,–,–,–,·,–,–
Cc1ccc(C(=O)NNC(=O)c2nn(-c3ccc(F)cc3)ccc2=O)cc1,–,–,–,–,–,–
COc1cc(-c2nnc(SCCOc3cc(C)cc(C)c3)o2)cc(OC)c1OC,–,·,–,50.1µM,·,–
O=c1oc2cc(O)c(Cl)cc2c2ccccc12,–,–,–,–,–,–
